Bioassay records deposited in PubChem by several laboratories.
Hits are enriched below; roughly 4.6% of the tested compounds scored in any of these assays.
ADAM17 inh: ADAM17 inhibition, QFRET primary screen; 0.83% of 370,000 active; inhibition, % at 6.95 µM; recombinant ADAM17, EDANS/DABCYL FRET peptide cleavage; AID 720648;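 active = inhibition above the mean of compounds lying between control limits plus 3 SD, set per campaign, cut at about 8.5% in these data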
FAS-TE inh: blocks the thioesterase domain of human fatty acid synthase; P49327; recombinant FAS-TE, OMFH fluorogenic substrate, fluorescence endpoint; inhibition, % at 15 µM; 0.67% of 360,000 active;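 active = compounds whose normalised, plate-corrected inhibition of enzyme fluorescence in the single-dose primary screen is 50% or more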
ADAM10 inh: inhibitors of human ADAM10. O14672. recombinant ADAM10, EDANS/DABCYL FRET peptide cleavage, 3 h. inhibition, % at 7 µM. 0.62% of 370,000 active. AID 720582;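 active = inhibition above a per-campaign cutoff equal to the mean of compounds falling between control-based bounds plus 3 SD, cut at about 20% in these data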
proKLK7 act: activates the human kallikrein-7 zymogen | 0.9% of 370,000 active | P49862 | activation, % at 7 µM | purified proKLK7, EDANS-DABCYL substrate fluorescence; 100% is mature enzyme control, 0% vehicle;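 active = activation above the mean of all tested compounds plus 3 SD, computed per campaign excluding outliers beyond control limits, cut at about 13% in these data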
NR3A LBD binder: NR3A (human) ligand-binding domain modulation; NR3A LBD differential scanning fluorimetry, Tm shift; 0% = protein alone, 100% = glycine-bound protein; Tm shift relative to glycine control, % at 25 µM; 2.5% of 340,000 active; AID 1259313;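 active = melting temperature shift of at least 10% of the positive control shift, at one fixed dose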
ADAM10 confirm: human ADAM10 inhibition, confirmation; shares compounds with ADAM10 inh; ADAM10 QFRET peptide cleavage, EDANS fluorescence; inhibition, % at 6.95 µM; 1% of 2,100 active; AID 743208;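 active = inhibition above about 20% chosen separately for each screening run, limit read from the data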
ADAM17 counter: counter-screen for ADAM10 exosite inhibitors: inhibitors of human ADAM17 | 0.5% of 2,100 active | shares compounds with ADAM10 inh | ADAM17 QFRET peptide cleavage, EDANS fluorescence | AID 743214 | inhibition, % at 6.95 µM;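 active = mean triplicate inhibition above the solvent-only control wells' mean plus 3 SD, cut at about 12% in these data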
ADAM10 counter: ADAM10 inhibition, counter-screen for ADAM17 exosite hits | shares compounds with ADAM17 inh | recombinant ADAM10, EDANS/DABCYL FRET peptide cleavage, 3 h | inhibition, % at 6.95 µM | AID 743256 | 47% of 2,900 active;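 active = mean inhibition over the triplicate runs exceeds the activity threshold set in the earlier primary screen, cut at about 20% in these data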
ADAM17 confirm: confirmation of inhibitors of human ADAM17 | AID 743257 | inhibition, % at 6.95 µM | shares compounds with ADAM17 inh | recombinant ADAM17, EDANS/DABCYL QFRET peptide cleavage | 65% of 2,900 active;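 active = mean inhibition across replicates above the hit cutoff set in the primary screen, cut at about 8.5% in these data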
Each line names hits and unclear results; the compound was inactive in the other large screens (follow-up assays come after a bar, where shown).

COc1cc(OC)c(C(=O)O/N=C(\N)c2ccc(C)cc2)cc1OC	none
O=C(Nc1nc(-c2ccccc2)nc2ccccc12)c1ccc(F)cc1	none
COc1ccc(OC)c(NC(=O)C2C3C=CC(C3)C2C(=O)NCc2ccccn2)c1 (stereo not given)	ADAM17 inh 9.6, ADAM10 inh 30 | ADAM10 confirm inactive | ADAM17 counter inactive | ADAM10 counter inactive | ADAM17 confirm inactive
O=C(NC(=S)NCc1ccccc1)c1cccc(Cl)c1	ADAM10 inh 20 | ADAM10 confirm inactive | ADAM17 counter inactive
NC(=O)[C@H]1CC2(CC(c3cccc(NC(=O)CC(c4ccccc4)c4ccccc4)c3)=NO2)CN1C(=O)CC(c1ccccc1)c1ccccc1 (stereo not given in full)	ADAM17 inh 16, ADAM10 inh 31, NR3A LBD binder 17 | ADAM10 confirm inactive | ADAM17 counter inactive | ADAM10 counter 33 | ADAM17 confirm 19
O=[N+]([O-])c1ccc2nc(CNc3nc(N4CCOCC4)nc4c3ncn4-c3ccsc3)[nH]c2c1	none (no result: FAS-TE inh, proKLK7 act, NR3A LBD binder)
CCc1nc2c(OCCC3CCCCC3)cccn2c1N(C)C(=O)c1ccc(C)cc1	ADAM17 inh 15, ADAM10 inh 29 (no result: NR3A LBD binder) | ADAM10 confirm inactive | ADAM17 counter inactive | ADAM10 counter inactive | ADAM17 confirm inactive
O=C(Nc1cccc([N+](=O)[O-])c1)NC1CCCCN(Cc2ccc(Cl)cc2)C1=O (stereo not given)	none (no result: FAS-TE inh, NR3A LBD binder)
CCN(CC(=O)Nc1cccc(OC)c1)CC(=O)Nc1ccc(Br)c(C)c1	ADAM17 inh 12, ADAM10 inh 23 | ADAM10 confirm inactive | ADAM17 counter inactive | ADAM10 counter 45 | ADAM17 confirm 16
COCCOC(=O)c1c(C)oc2ccc(NS(=O)(=O)c3cccs3)cc12	none
O=C1C(=Cc2cn(-c3ccccc3)nc2-c2ccc(OCc3ccccc3F)cc2)SC(=S)N1CCS(=O)(=O)O	ADAM10 inh 26 (no result: NR3A LBD binder) | ADAM10 confirm inactive | ADAM17 counter inactive
COc1ccc(CCN2C(=O)c3[nH]nc(-c4ccccc4O)c3C2c2cccc(O)c2)cc1OC (stereo not given)	ADAM17 inh 9.1, ADAM10 inh 30 | ADAM10 confirm inactive | ADAM17 counter inactive | ADAM10 counter 33 | ADAM17 confirm 14
CCN(c1ccccc1)S(=O)(=O)c1cc(C(=O)OC(C)C(=O)Nc2ccc3c(c2)OCCO3)ccc1C (stereo not given)	ADAM17 inh 15, ADAM10 inh 28 | ADAM10 confirm inactive | ADAM17 counter inactive | ADAM10 counter inactive | ADAM17 confirm 13
O=[N+]([O-])c1ccccc1/C=C/C=Nn1c(-c2ccc(F)cc2)n[nH]c1=S	none (no result: FAS-TE inh, NR3A LBD binder)
Cc1ccccc1-c1cc(-c2ccccc2O)n[nH]1	ADAM17 inh 11, ADAM10 inh 24 | ADAM10 confirm inactive | ADAM17 counter inactive | ADAM10 counter inactive | ADAM17 confirm 10.0
O=C(/C=C1\NC2(CCCC2)Cc2ccccc21)C(=O)N/N=C/c1ccc(O)c(O)c1	ADAM17 inh 12, ADAM10 inh 22 | ADAM10 confirm inactive | ADAM17 counter inactive | ADAM10 counter inactive | ADAM17 confirm 9.4
CN(CC#Cc1ccccc1)C(N)=NC(=O)/C=C/c1cccc(C(F)(F)F)c1	none (no result: FAS-TE inh, NR3A LBD binder)
CC(C)CN(Cc1c(O)ccc2c3c(c(=O)oc12)CCC3)CC(C)C	none
Cc1cc(C(=O)OCC(=O)NCCc2ccccc2)c2ccccc2n1	none
